From PubChem BioAssay (NCATS)
Inconclusive results are not listed. Calls of active or inactive are those of the source. Calls come from the whole dose curve.

Test: qHTS Assay for Lipid Storage Modulators (AID 1519); for activity change, negative = inhibition: % is set by controls: 0 for no effect and ±100 for the full control effect
Details: Drosophila S3 cells, BODIPY lipid droplet/cell ratio, laser cytometry; at 57.5 µM (top of the series); cells loaded with oleic acid
Summary of the method: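 Cells seeded at 5,000 per well were treated with compounds over a concentration series and loaded with oleic acid (400 uM, as added). Lipid droplet fluorescence (488 nm excitation, 500-530 nm channel) was read by laser-scanning cytometry and normalized to 20 uM Triacsin C.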

| SMILES | activity change, negative = inhibition |
| --- | --- |
| N#Cc1ccc(CN2CC3(CCN(C(=O)c4cnccn4)CC3)C2)cc1 | 3.16% (inactive) |
| CC(C)NC(=O)N1CC[C@@]2(CCCN(S(=O)(=O)c3ccccc3)C2)C1 | 3.83% (inactive) |
| O=C(c1cccc(F)c1)N1CCC2(CC1)CN(c1ccccn1)C2 | 6.42% (inactive) |
| COc1ccc(C(=O)N2CCC3(CCN(Cc4ccc(C#N)cc4)CC3)CC2)cc1 | 1.02% (inactive) |
| O=C(c1cccc(F)c1)N1CCC2(CCCN(C(c3ccccc3)c3ccccc3)C2)CC1 | 2.12% (inactive) |
| O=C(c1ccncc1)N1CCC2(CC1)CN(c1ccccn1)C2 | 3.6% (inactive) |
| COc1ccccc1CN1CCC2(CC1)CCN(S(C)(=O)=O)CC2 | -1.09% (inactive) |
| Cn1cccc1C(=O)N1CCC[C@@]2(CCN(C(=O)Nc3cccc(F)c3)C2)C1 | 4.9% (inactive) |
| CC(C)CN1CC[C@@]2(CCCN(C(=O)c3ccco3)C2)C1 | 3.8% (inactive) |
| COc1ccccc1CN1CCCC2(CCN(S(=O)(=O)c3ccccc3)CC2)C1 | 0.969% (inactive) |
| Cn1cccc1C(=O)N1CCC2(CCCN(C(c3ccccc3)c3ccccc3)C2)CC1 | 4.95% (inactive) |
| COC(=O)N1CCC2(CC1)CN(c1ccc(-c3ccccc3)cc1)C2 | 5.19% (inactive) |
| COCC(=O)N1CCC2(CCCN(Cc3ccc(C#N)cc3)C2)CC1 | 4.66% (inactive) |
| COCC(=O)N1CCC2(CC1)CCN(c1ncccn1)CC2 | 3.55% (inactive) |
| O=C(c1ccncc1)N1CCC2(CCCN(Cc3nccs3)C2)CC1 | 6% (inactive) |
| COC(=O)N1CCC2(CCCN(C(=O)Nc3cccc(C#N)c3)C2)CC1 | 4.6% (inactive) |
| c1ccc(Nc2ncnc3ccc(-c4cccnc4)cc23)cc1 | 7.8% (inactive) |
| O=C(c1csnn1)N1CCC2(CCN(Cc3cc(C(F)(F)F)cc(C(F)(F)F)c3)CC2)CC1 | 1.96% (inactive) |
| CN(C)Cc1ccccc1-c1ccc2ncnc(N3CCOCC3)c2c1 | 9.22% (inactive) |
| O=S(=O)(c1ccccc1)N1CCC2(CC1)CN(c1ccncc1)C2 | 2% (inactive) |
| COC(=O)N1CCC2(CCCN(c3ccccn3)C2)CC1 | 1.3% (inactive) |
| CC(=O)N1CCC2(CCCN(Cc3ccc(C#N)cc3)C2)CC1 | 4.86% (inactive) |
| COc1ccccc1CN1CCC2(CC1)CCN(C(=O)c1cccc(F)c1)CC2 | 2.42% (inactive) |

Same assay, conditions: Drosophila S3 cells, BODIPY lipid droplet/cell ratio, laser cytometry; measured here: cell count channel max response; cells loaded with oleic acid

| SMILES | max response [%] |
| --- | --- |
| COc1ccc(C(=O)N2CCC3(CC2)CCN(c2ccncc2)CC3)cc1 | 12.5 |
| CC(C)CN1CC2(CCN(C(=O)c3csnn3)CC2)C1 | -2.36 |
| Cn1cccc1C(=O)N1CCC2(CCCN(C(=O)Nc3cccc(F)c3)C2)CC1 | -2.38 |
| Cc1cnc(CNc2ncncc2-c2ccccc2CN(C)C)cn1 | 4.47 |
| COc1ccccc1CNc1ncncc1-c1ccccc1C | -3.12 |
| CS(=O)(=O)N1CCC2(CC1)CN(c1ccccc1)C2 | 14 |
| O=C(c1cnccn1)N1CCC2(CC1)CCN(c1ccncc1)CC2 | 3.08 |
| CCNc1ncc2ncc(=O)n(C[C@H]3CCCO3)c2n1 | 16.3 |
| O=C(c1cnccn1)N1CCC2(CCCN(Cc3ccccc3)C2)CC1 | 14.6 |
| COc1ccccc1CN1CCC2(CC1)CCN(C(=O)c1ccco1)CC2 | 1.79 |
| CN(C)C(=O)c1ccc(-c2nc(NCc3ccccc3)c3ccccc3n2)cc1 | 6.91 |
| O=C(c1cccc(F)c1)N1CCC2(CCCN(c3ccccn3)C2)CC1 | 9.06 |
| CC(C)CN1CCCC2(CCN(C(=O)c3cnccn3)CC2)C1 | 5.13 |
| CN1CCC2(CC1)CCN(C(=O)c1cccc(F)c1)CC2 | 3 |
| CC(C)CN1CC2(CCN(S(=O)(=O)c3ccccc3)CC2)C1 | -17.9 |
| CN(C)C(=O)c1ccc(-c2nc(NCc3cccs3)c3ccccc3n2)cc1 | 0.768 |
| N#Cc1ccc(CN2CC3(CCN(C(=O)c4cnccn4)CC3)C2)cc1 | 15 |
| CC(C)NC(=O)N1CC[C@@]2(CCCN(S(=O)(=O)c3ccccc3)C2)C1 | -9.01 |
| O=C(c1cccc(F)c1)N1CCC2(CC1)CN(c1ccccn1)C2 | 17.7 |
| COc1ccc(C(=O)N2CCC3(CCN(Cc4ccc(C#N)cc4)CC3)CC2)cc1 | 16.6 |

| SMILES | max response [%] |
| --- | --- |
| O=C(c1cccc(F)c1)N1CCC2(CCCN(C(c3ccccc3)c3ccccc3)C2)CC1 | 14.6 |
| O=C(c1ccncc1)N1CCC2(CC1)CN(c1ccccn1)C2 | 0.68 |
| COc1ccccc1CN1CCC2(CC1)CCN(S(C)(=O)=O)CC2 | -18.8 |
| Cn1cccc1C(=O)N1CCC[C@@]2(CCN(C(=O)Nc3cccc(F)c3)C2)C1 | 9.75 |
| CC(C)CN1CC[C@@]2(CCCN(C(=O)c3ccco3)C2)C1 | 3.5 |
| COc1ccccc1CN1CCCC2(CCN(S(=O)(=O)c3ccccc3)CC2)C1 | -4.49 |
| Cn1cccc1C(=O)N1CCC2(CCCN(C(c3ccccc3)c3ccccc3)C2)CC1 | 6.53 |
| COC(=O)N1CCC2(CC1)CN(c1ccc(-c3ccccc3)cc1)C2 | -7.69 |
| COCC(=O)N1CCC2(CCCN(Cc3ccc(C#N)cc3)C2)CC1 | -1.66 |
| COCC(=O)N1CCC2(CC1)CCN(c1ncccn1)CC2 | 11.8 |
| O=C(c1ccncc1)N1CCC2(CCCN(Cc3nccs3)C2)CC1 | 2.79 |
| COC(=O)N1CCC2(CCCN(C(=O)Nc3cccc(C#N)c3)C2)CC1 | 16 |
| c1ccc(Nc2ncnc3ccc(-c4cccnc4)cc23)cc1 | -20.7 |
| O=C(c1csnn1)N1CCC2(CCN(Cc3cc(C(F)(F)F)cc(C(F)(F)F)c3)CC2)CC1 | 7.55 |
| CN(C)Cc1ccccc1-c1ccc2ncnc(N3CCOCC3)c2c1 | 6.66 |
| O=S(=O)(c1ccccc1)N1CCC2(CC1)CN(c1ccncc1)C2 | 0.397 |
| COC(=O)N1CCC2(CCCN(c3ccccn3)C2)CC1 | 13.5 |
| CC(=O)N1CCC2(CCCN(Cc3ccc(C#N)cc3)C2)CC1 | 10.3 |
| COc1ccccc1CN1CCC2(CC1)CCN(C(=O)c1cccc(F)c1)CC2 | -4.91 |
